37 molecules from article PMC5540273 (PLoS ONE, 2017) can be followed below.

Each structure is given as a SMILES string.
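Also: KINOMEscan kinase panel screen.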

The first test deals with FGFR3. Particulars: concentration: 1 μM, replicates: in singlicate; n = 1.
For `Cc1ccc(C)c(NC(=O)NC2CCN(c3ccnc(Nc4ccc(F)cc4)n3)C2)c1` (centres unmarked) [GSK1379720], the “%Inh” value is 2%.

For the molecule `COCCOCCOc1cc2ncc3c4ccc(C#N)cc4[nH]c3c2cc1OC`, the “%Inh” value is given as 18%.

With `CN1CCN(Cc2cccc(-c3ccc4c(Nc5ccc(Oc6ccccc6)cc5)ccnc4c3)c2)CC1` [GW578342], the “%Inh” value worked out at 17%.

In the case of `Cl.Cl.NCC(NCc1ccc(-c2ccnc3[nH]ccc23)s1)c1ccccc1` (centres unmarked) [GSK1321565], the “%Inh” value turned out to be 19%.

As to `Cn1cc(-c2ccc3c(c2)CCN3C(=O)Cc2cccc(F)c2)c2c(N)ncnc21` [GSK2603358], the “%Inh” value stood at 0%.

In the case of `Clc1ccc(-c2nn3ncccc3c2-c2ccnc(Nc3ccc4c(c3)OCCO4)n2)cc1` [GW829116], the “%Inh” value was found to be 0%.

Consider `Nc1ncc(-c2cccnc2)c2scc(-c3ccc4c(c3)CCN4C(=O)Cc3ccccc3)c12` [GSK683281], for which the “%Inh” value was determined as 7%.

Another test deals with FGFR4. Particulars: concentration: 1 μM, replicates: in singlicate; n = 1.
For `CCS(=O)(=O)c1ccc(OC)c(Nc2nccc(-c3c(-c4cccc(NC(=O)c5c(F)cccc5F)c4)nn4ncccc34)n2)c1` [GSK326180], the “%Inh” value came out at 16%.

For `COc1cc(Nc2nccc(-c3c(-c4cccc(NC(=O)c5c(F)cccc5F)c4)nn4ncccc34)n2)cc(OC)c1OC` [GSK327238], the “%Inh” value came out at 9%.

Turning to `COc1ccc(-c2coc3ccc(-c4nnc(SCc5ccc(OC)c(C(F)(F)F)c5)o4)cc23)cc1`, the “%Inh” value came out at 2%.

`Oc1cc(Nc2ccnc3cc(I)ccc23)ccc1F` [GW552771]: the “%Inh” value was 0%.

Regarding `O=c1[nH]cc(-c2ccc(N3CCOCC3)cc2)c2sc(-c3cn[nH]c3)cc12` [GSK2276055], the “%Inh” value is on record as 0%.

For `FC(F)(F)c1ccc(/C=C/c2cncnc2Nc2ccc3[nH]c(Cc4ccccc4)nc3c2)cc1` [GW709199], the “%Inh” value was 4%.

Regarding `Nc1ncnc2c1nc(-c1ccccc1)n2-c1ccccc1` [SKF-97293], the “%Inh” value is 0%.

In the case of `Cn1cc(-c2ccc3c(c2)CCN3C(=O)Cc2cccc(Cl)c2)c2c(N)ncnc21` [GSK2606590], the “%Inh” value is reported as 0%.

As to `Cc1ccc(C(=O)Nc2ccc(Nc3ccnc4cc(-c5nccs5)ccc34)cc2O)cc1.Cl` [GW494702], the “%Inh” value is listed as 0%.

In the case of `COc1cc(Nc2ncc3c(C)nc(-c4cc5ccccc5[nH]4)n3n2)cc(OC)c1OC` [GW869516], the “%Inh” value is recorded as 15%.

`COc1ccc(CNC(=O)NC2CCN(c3ccnc(Nc4ccc(F)cc4)n3)CC2)cc1` [GSK1379788]: the “%Inh” value is 0%.

`CCn1c(-c2nonc2N)nc2c(C#CC(C)(C)O)nc(OC[C@H](N)c3ccccc3)cc21` [GSK943949]: the “%Inh” value is listed as 0%.

On to `Cl.c1ccc(-c2ccc3c(Nc4ccc5[nH]ncc5c4)ccnc3c2)nc1` [GW440137], for which the “%Inh” value amounted to 0%.

Consider `COc1cccc(-c2ccc3c(NC(=O)C4CC4)n[nH]c3n2)c1` [SB-710903], for which the “%Inh” value was 9%.

Consider `COc1cccc(C(=O)Nc2cccc(Oc3ccc4nc(NC(=O)C5CC5)cn4n3)c2)c1`, for which the “%Inh” value was 48%.

For `CNC(=O)c1ccccc1Nc1nc(Nc2ccc(N3CCOCC3)cc2)ncc1Cl.Cl` [GSK1576028], the “%Inh” value came out at 92.3%.

For the molecule `O=C(Nc1cccc(Oc2ccc3nc(NC(=O)C4CC4)cn3n2)c1)c1ccccc1C(F)(F)F`, the “%Inh” value came to 2%.

For the molecule `Cc1ccc(S(=O)(=O)Nc2ccc(Nc3nccc(Nc4cccc5[nH]ncc45)n3)cc2)cc1` [GSK581271], the “%Inh” value is recorded as 0%.

In the case of `Cc1cccc(NC(=O)Nc2ccc(Oc3ncnc4ccn(C)c34)cc2)c1`, the “%Inh” value is listed as 0%.

Take `CC(=O)Nc1nc2cnc(Nc3cc(NC(=O)c4cccc(C5(C#N)CC5)c4Cl)ccc3C)nc2s1`: the “%Inh” value was 0%.

For the molecule `COc1cccc(C2=C(Nc3ccc(Cl)c(C(=O)O)c3)C(=O)NC2=O)c1` [SB-390769], the “%Inh” value turned out to be 25%.

On to `CN(C)S(=O)(=O)c1cc(-c2ccc3nccc(-c4cccc(S(N)(=O)=O)c4)c3c2)cnc1N` [GSK1669921], for which the “%Inh” value is reported as 13%.

In the case of `O=C(Nc1ccccc1F)NC1CCN(c2ccnc(Nc3ccc(F)cc3)n2)CC1` [GSK1379800], the “%Inh” value was found to be 2%.

For the molecule `O=C(Nc1n[nH]c2cc(-c3ccoc3)ccc12)C1CC1` [SB-738481], the “%Inh” value turned out to be 0%.

Consider `CSc1cccc2c(-c3ccncn3)c(-c3ccc(F)cc3)nn12` [GW514786], for which the “%Inh” value is 7%.

As for `CN(c1ccc(NC(=O)Nc2cc(C(F)(F)F)ccc2F)cc1)c1ccnc(Nc2ccc(S(N)(=O)=O)cc2)n1` [GW809893], the “%Inh” value came out at 14%.

As to `O=C(Nc1cccc(-c2nn3ncccc3c2-c2ccnc(Nc3ccccc3)n2)c1)c1c(F)cccc1F` [GSK198271], the “%Inh” value amounted to 14%.

`c1ccc(-c2n[nH]cc2Nc2ccnc3ccccc23)nc1` [GW694077]: the “%Inh” value is recorded as 0%.

As to `Cl.Cl.NCC(C(=O)Nc1cc(Br)c(-c2ccnc3[nH]ccc23)s1)c1ccccc1` (centres unmarked) [GSK1269851], the “%Inh” value is given as 44%.

On to `O=C(Nc1cccc(-c2nn3ccccc3c2-c2ccnc(Nc3cccc(C(F)(F)F)c3)n2)c1)c1c(F)cccc1F` [GSK292658], for which the “%Inh” value is on record as 0%.

For `Cc1ccc(C)c(NC(=O)NC2CCN(c3ccnc(Nc4ccc(F)cc4)n3)C2)c1` (centres unmarked) [GSK1379720], the “%Inh” value worked out at 5%.

In the case of `COCCOCCOc1cc2ncc3c4ccc(C#N)cc4[nH]c3c2cc1OC`, the “%Inh” value was determined as 4%.

For the molecule `CN1CCN(Cc2cccc(-c3ccc4c(Nc5ccc(Oc6ccccc6)cc5)ccnc4c3)c2)CC1` [GW578342], the “%Inh” value is reported as 0%.

On to `Cl.Cl.NCC(NCc1ccc(-c2ccnc3[nH]ccc23)s1)c1ccccc1` (centres unmarked) [GSK1321565], for which the “%Inh” value is 1%.

As for `Cn1cc(-c2ccc3c(c2)CCN3C(=O)Cc2cccc(F)c2)c2c(N)ncnc21` [GSK2603358], the “%Inh” value was 0%.

Take `Clc1ccc(-c2nn3ncccc3c2-c2ccnc(Nc3ccc4c(c3)OCCO4)n2)cc1` [GW829116]: the “%Inh” value is recorded as 0%.

`Nc1ncc(-c2cccnc2)c2scc(-c3ccc4c(c3)CCN4C(=O)Cc3ccccc3)c12` [GSK683281]: the “%Inh” value turned out to be 12%.
